# Experimental data as given in ChEMBL document CHEMBL3988442, “University of Dundee, Small-Polar-MMV Screening Library” (2021).
# The whole screen tested about 66,000 compounds, of which about 960 (1.5%) showed an effect of 50% or more. This excerpt belongs to a sample that is enriched for strong results.
# Tested on: Trypanosoma brucei
# Test: Trypanosoma brucei 72 hour study
# Assay type: functional, organism-based
# Parameters: scale not given: in the data most compounds retested in dose-response had high values
smiles,measurement,setting,value
CN1CCN(C(=O)c2n[nH]c3c2CN(C2CCOCC2)CC3)CC1.O=C(O)C(F)(F)F.O=C(O)C(F)(F)F.O=C(O)C(F)(F)F,Percent Effect,"30.3 µM, […]",-12.86%
Cc1cnn(C2CCCN(C(=O)c3cc4nc(C)ccc4o3)C2)c1 (stereo unspecified),Percent Effect,"30.3 µM, […]",0.9394%
CCN1CC2(CC1=O)CN(Cc1ccc(C)o1)CCN(C(=O)C(C)C)C2.O=C(O)C(F)(F)F (stereo unspecified),Percent Effect,"30 µM, 30.03 µM",-2.917%
COCCN1CCN(Cc2c(C3CCNCC3)[nH]c3ncccc23)CC1.Cl,Percent Effect,"30.3 µM, […]",1.283%
Cc1noc(C)c1C(=O)NCc1ccc(N2CCC(C)CC2)nc1,Percent Effect,10 µM,-31.9%
same,Percent Effect,"30.3 µM, […]",4.367%
COc1cccc(CCC(=O)N2CCC[C@@H](N)[C@@H]2c2ccccc2F)c1.Cl,Percent Effect,"30.3 µM, […]",35.53%
N[C@@H]1CCCN(C(=O)Cc2c[nH]c3ccccc23)[C@H]1c1ccccc1F,Percent Effect,"30.3 µM, […]",82.48%
COc1ccc(CC(=O)N2CCC[C@@H](N)[C@@H]2c2ccccc2F)cc1.Cl,Percent Effect,"30.3 µM, […]",4.872%
Cc1cc(C(=O)N2CCC3(CC2)C(=O)N(C)CCN3CC2CC2)c(C)o1.O=C(O)C(F)(F)F,Percent Effect,"30.3 µM, […]",5.817%
COCCN1C(=O)[C@]2(CC[C@@H]3CN(Cc4ccccc4F)C[C@@H]32)N=C1C.O=C(O)C(F)(F)F,Percent Effect,"30.3 µM, […]",-70.3%
COCc1nn(C(C)C)c2c1CCN(Cc1ccccn1)C2.O=C(O)C(F)(F)F.O=C(O)C(F)(F)F,Percent Effect,"30 µM, 30.03 µM",-4.66%
CCS(=O)(=O)N1CCC2(CN(c3ccsc3)C(=O)CN2C)C1.O=C(O)C(F)(F)F (stereo unspecified),Percent Effect,"30 µM, 30.03 µM",-22.46%
Cc1nc(Nc2nccs2)cc(C2CN(C(C)C)C2)n1,Percent Effect,"30.3 µM, […]",5.847%
Cc1nc(Nc2nncs2)cc(C2CCCN2C)n1 (stereo unspecified),Percent Effect,"30.3 µM, […]",-36.12%
Cc1csc(Nc2cc(C3CN(C(C)C)C3)nc(C)n2)n1,Percent Effect,"30.3 µM, […]",84.55%
CNCC(=O)N1CC(c2cc(Nc3nc(C)cs3)nc(C)n2)C1.Cl,Percent Effect,"30.3 µM, […]",20.55%
Cc1csc(Nc2cc(C3CCCCN3C)nc(C)n2)n1 (stereo unspecified),Percent Effect,"30 µM, 30.03 µM",67.05%
Cc1nc(Nc2nnc(C)s2)cc(C2CCCN2C)n1 (stereo unspecified),Percent Effect,"30 µM, 30.03 µM",-13.78%
Cc1cccc(CN2C[C@@H]3COC[C@]3(CNC(=O)c3cccn3C)C2)n1.O=C(O)C(F)(F)F.O=C(O)C(F)(F)F,Percent Effect,"30 µM, 30.03 µM",12.67%
O=C(O)C(F)(F)F.O=C(O)C(F)(F)F.c1cncc(OCc2noc3c2CN(Cc2cccs2)CC3)c1,Percent Effect,"30 µM, 30.03 µM",-9.325%
Cc1ccc(CN2CC[C@H]3[C@@H]2CCC(=O)N3CCN2CCCC2)s1.O=C(O)C(F)(F)F.O=C(O)C(F)(F)F,Percent Effect,"30 µM, 30.03 µM",11.06%
O=C(O)C(F)(F)F.O=C(c1cnc2ccccc2c1)N1CCC2(CCN2c2ncccn2)C1 (stereo unspecified),Percent Effect,"30 µM, 30.03 µM",-41.44%
CN1CCCC(c2cncc(-c3cccc(C(F)(F)F)c3)n2)C1 (stereo unspecified),Percent Effect,"30.3 µM, […]",45.17%
CN1CCCC(c2cccc(-c3cccc(C(F)(F)F)c3)n2)C1 (stereo unspecified),Percent Effect,"30.3 µM, […]",71.49%
CN1CCCC(c2cccc(-c3cccc(F)c3)n2)C1 (stereo unspecified),Percent Effect,"30.3 µM, […]",6.457%
CN(C)C(=O)Cn1c2c(ccc1=O)CCN(Cc1cnn(C)c1)CC2.O=C(O)C(F)(F)F,Percent Effect,"30.3 µM, […]",-19.86%
O=C(NCc1ccco1)[C@H]1CC[C@@H]2[C@@H](CCN2c2ncc(F)cn2)O1.O=C(O)C(F)(F)F,Percent Effect,"30 µM, 30.03 µM",-7.643%
Cc1ccc(N(C)S(=O)(=O)c2cc(C(=O)O)cs2)cc1,Percent Effect,"30.3 µM, […]",-13.08%
Cl.NC(=O)C(c1ccc(F)cc1)N1CCN(CCO)CC1 (stereo unspecified),Percent Effect,"30 µM, 30.03 µM",-19.82%
Nc1ccnc(-c2cc(NC3CCNCC3)nc3[nH]ccc23)c1,Percent Effect,"30.3 µM, […]",98.23%
COc1nccnc1-c1cc(NC2CCNCC2)nc2[nH]ccc12,Percent Effect,"30 µM, 30.03 µM",-21.13%
FC(F)(F)c1ccc(-c2cc(NC3CCNCC3)nc3[nH]ccc23)nc1,Percent Effect,"30.3 µM, […]",-0.8147%
CN(C)CCN1CCC2(CCN(C(=O)c3ccc(F)cc3)CC2)C1=O.O=C(O)C(F)(F)F,Percent Effect,"30.3 µM, […]",-18.87%
CS(=O)(=O)NCc1cnc2n1CCN(Cc1ccoc1)CC2.O=C(O)C(F)(F)F,Percent Effect,"30 µM, 30.03 µM",-17.96%
CC(C)(C)c1cn2c(n1)C(CNCc1cnn3ccccc13)CCC2 (stereo unspecified),Percent Effect,"30.3 µM, […]",100%
Cn1cccc1CNCC1CCCn2cc(C(C)(C)C)nc21 (stereo unspecified),Percent Effect,"30.3 µM, […]",99.88%
CC(C)(C)c1cn2c(n1)C(CNCc1ccccn1)CCC2 (stereo unspecified),Percent Effect,"30.3 µM, […]",52.9%
Cc1ccc(CNCC2CCCn3ccnc32)s1 (stereo unspecified),Percent Effect,"30.3 µM, […]",6.823%
Cc1nc(C)c(CNCC2CCCn3ccnc32)s1 (stereo unspecified),Percent Effect,"30.3 µM, […]",-1.913%
Cc1cn2c(n1)C(CNCc1cnn3ccccc13)CCC2 (stereo unspecified),Percent Effect,"30.3 µM, […]",-7.399%
Cc1cn2c(n1)C(CNCc1cccc3c1OCO3)CCC2 (stereo unspecified),Percent Effect,"30.3 µM, […]",8.746%
Cn1cccc1CNCc1nnc2n1CCCC2C(F)(F)F (stereo unspecified),Percent Effect,"30.3 µM, […]",-4.039%
CC(C)(C)c1ncc(CNCC2CCCn3ccnc32)s1 (stereo unspecified),Percent Effect,"30.3 µM, […]",9.708%
O=C(O)C(F)(F)F.O=C(c1cccc(Cl)c1)N1CC[C@H]2[C@H]1CCN2CC1CCOCC1,Percent Effect,"30 µM, 30.03 µM",13.39%
Cc1noc(C)c1CN1CCC2(CCN(Cc3cccc(F)c3)CC2)C1.O=C(O)C(F)(F)F.O=C(O)C(F)(F)F,Percent Effect,"30.3 µM, […]",-58.32%
Cc1ccc(CN(CCCn2ccnc2)Cc2cnn(C)c2)s1.O=C(O)CC(O)(CC(=O)O)C(=O)O,Percent Effect,"30.3 µM, […]",-61.1%
CNc1ncc2c(n1)CN(C1CC(C)(C)NC(C)(C)C1)C2=O,Percent Effect,"30.3 µM, […]",8.017%
CCn1nc(C)c2nc(C)nc(NCCc3ccccc3)c21,Percent Effect,"30.3 µM, […]",92.15%
CCCc1nc(NCCCn2cccn2)c2c(n1)c(C)nn2CC,Percent Effect,"30.3 µM, […]",10.65%
CCCn1c(NCCc2ccccc2)nc2c(C)nn(C)c2c1=O,Percent Effect,"30.3 µM, […]",99.9%
